In PubChem BioAssay (NCI):
Values joined by “and” are separate entries in the source; they are usually repeats but may differ in a detail not shown here. Equal values may be shown once. About 83,000 compounds went through this panel and 20% of them were active in at least one assay; those are over-represented in the sample as a whole.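 Growth was measured after 48 h exposure to one concentration of compound in 96-well plates. Values under 10 count as active.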 A number with no mark means an inactive call. Active and inactive are the calls of the source.

The molecules below were run on MDA-MB-468 breast (assay: NCI-60 one-dose screen, 48 h (100 = growth as untreated, 0 = no growth, -100 = all killed)). Details: 10 µM unless noted.

Compound	growth
CN(C)CCC(=O)c1ccc(Cl)cc1	97.3% and 97.2%
O=C(/C=C/c1ccccc1)c1ccc(Nc2nc(NCCO)nc(Nc3ccc(Cl)cc3)n2)cc1	64.5%
COc1ccc(/C=C2/C(=O)ON=C2C)cc1	103%
CCOC(=O)C1C(=O)C=C(c2ccc(OC)cc2)CC1c1sc(N(C)Cc2ccccc2)nc1Cl (stereo not given)	58.3%
COc1cc(-c2nc3ccccc3s2)ccc1NC(=O)COc1ccc(Cl)cc1	21.3%
Cc1ccc(S(=O)(=O)NCCCNc2nc(Nc3ccc(N4CCN(C)CC4)cc3)nc3ccsc23)cc1	12.3%
COc1ccc2c(/C=C3/C(=O)NC(=S)NC3C)cc(=O)oc2c1 (stereo not given)	90.4%
COP(=O)(OC)C(C)(C)CC(=O)CC(C#N)(C#N)C(C#N)C#N	104%
CCOC(=O)/C(C#N)=C\Nc1ccc2ncnc(Nc3ccc(Cl)cc3Cl)c2c1	56.4%
S=C(NCc1ccc2c(c1)OCO2)N1CCN(c2ncnc3c2oc2ccccc23)CC1	-11% (active)
CCN1C(=O)N(CC)C2C1NN=c1s/c(=C3\C(=O)Nc4ccccc43)c(=O)n12 (stereo not given)	-20.9% (active)
COc1ccc(/C=C(/C2=NCCN2)n2ccc3ccccc32)cc1	89.6%
O=C1/C(=C/c2ccc([N+](=O)[O-])s2)Oc2ccc(Cl)cc21	-36.2% (active)
COc1cnc2c(c1)C(=O)c1c-2n(CCCNCC2CC2)c(=O)c2cc(F)ccc12	-38.4% (active)
O=c1[nH]c(CNc2ccc(NCc3c(-c4ccccc4)no[n+]3[O-])cc2)nc2c1cnn2-c1ccccc1	33.2%
COc1ccc2nc3nc4ccc[nH]c4cc3c2c1	-36.6% (active)
Cc1ccc(NCCN2CCCCC2)c2c(=O)c3ccccc3sc12	11.1%
COc1ccc2cc(-c3nc(C)c(C(C)=O)c(-c4ccc(C)cc4)n3)ccc2c1	74.4%
Cn1c(=O)c2[nH]c(=S)n(Cc3ccccc3)c2n(C)c1=O	115%
CCN1CCN(C(=O)[C@]23CCC(C)(C)C[C@H]2C2=CC[C@@H]4[C@@]5(C)Cc6c([nH]c7ccccc67)C(C)(C)[C@@H]5CC[C@@]4(C)[C@]2(C)CC3)CC1	84.7%

Compound	growth
CC(C)[N+]1(C)C2CC[C@@H]1CC(OC(=O)C(CO)c1ccccc1)C2 (stereo not given in full)	109%
COc1cc(C(=O)NNC(=O)c2ccccc2O)cc(OC)c1OC	103%
C=CN(C(=O)N1CCN(c2cc3c(cc2F)c(=O)c(C(=O)O)cn3C2CC2)CC1)c1nc(-c2ccccc2)cs1	100%
c1ccc2sc(SCCCn3ccnc3)nc2c1	61.8%
O=S(=O)(Oc1ccc(Br)cc1)c1ccc(Cl)cc1	105%
COc1ccc(-c2cc(-c3ccc(Cl)cc3)c(C#N)c(=O)n2Cc2ccc(C(=O)Nc3ccccc3N)cc2)cc1	63.8%
COc1cc2nc(Cl)nc(Nc3cccc(C4=Nc5c(N)nc(N)nc5NC(c5ccc(Cl)cc5)C4)c3)c2cc1OC (stereo not given)	27.5%
O=C(NCc1ccccc1)Nc1ccccc1CNc1nc(Nc2ccc(OCCN3CCCC3)cc2)ncc1Cl	74.5%
CC(C)CSc1oc(-c2ccccc2)nc1S(=O)(=O)c1ccccc1	89.4%
O=C(Nc1ccc(-c2ccnc(Nc3ccc(N4CCOCC4)cc3)n2)cc1)[C@@H]1CCCN1	36.2%
COc1cc(C(=O)c2cc3c(cc2C)OCO3)cc(OC)c1OC	27.6%
CSc1n(Cc2ccc3ccccc3c2)c(C)c[n+]1Cc1ccc2ccccc2c1	-47.5% (active)
O=S(=O)(NCCCNc1nccc(-n2ccc3cccnc32)n1)c1cccc(C(F)(F)F)c1	108%
CN1COc2ccc3ccccc3c2C1	111%
Cc1ccc(NC(=O)CNc2cc(C(N)=O)cc(F)c2C)c(Cl)c1	105%
COC1CC(N)C2OC(c3ccccc3)OCC2O1 (stereo not given)	109%
CCN1CCN(c2nc(NNC(=O)c3ccccc3)nc(N3CCN(C(c4ccccc4)c4ccccc4)CC3)n2)CC1	7.71% (active)
CCNc1ncnc2n[nH]nc12	97.2%
CCNc1nc(-c2ccc(Cl)c(OC)c2)c(-c2ccnc(NCCNS(=O)(=O)c3ccc(Cl)cc3)n2)s1	-8.24% (active)
O=C(N/N=C/c1ccc(Oc2ccccc2)cc1)c1cnn2c1NC(c1ccccc1)C2 (stereo not given)	30.2%
